Assay [1] addresses Cellular tumor antigen p53 (Homo sapiens) (UniProt P04637). Nature of the assay: Primary qHTS for small molecule compounds that upregulate eGFP-tagged delta133p53alpha (in N-terminal) cells. (AID 2060322). Also: nearly all actives have a fitted effect of over 75% in size. Also: potency is read from the fitted curve at half-maximal effect.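 As to activation: cells pre-induced with doxycycline then dosed without doxycycline; series mostly up to about 56 µM; 0% = DMSO vehicle and 100% = reference activator.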 The note with it: NCI-H358 eGFP-delta133p53alpha fluorescence, 24 h; activation: active compounds read high. The gist of the method: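 NCI-H358 cells pre-induced 24 h with 10 ng/ml doxycycline for eGFP-delta133p53alpha, plated dox-free and exposed 24 h at 37C to titrated compounds. Fixed, Hoechst-stained; gated GFP peak intensity by laser scanning cytometry, normalized to DMSO (0%) and 57.5 uM 5-azacytidine (100%).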
A general note: Quantitative high-throughput screening tests each substance at several concentrations.

In assay [2] the target is Aldehyde dehydrogenase, mitochondrial (Homo sapiens) (UniProt P05091). Nature of the assay: qHTS for Inhibitors of the Aldehyde Dehydrogenase Family (ALDH2) Primary screen (AID 2061308).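 Also: plate controls were vehicle for no effect and reference inhibitor for full effect; nearly all actives have a fitted effect of over 55% in size.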
In assay [3] the target is Retinaldehyde dehydrogenase 3 (Homo sapiens) (UniProt P47895). Nature of the assay: qHTS for Inhibitors of the Aldehyde Dehydrogenase Family (ALDH1A3) Primary screen (AID 2061315).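 Also: plate controls were DMSO vehicle for no effect and reference inhibitor for full effect.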
Assay [4] is described as follows: BET inhibitor-based combinations targeting novel dependencies in MECOM-rearranged (r) AML: SET-2 cell line (AID 2202231). Also: potency is read from the fitted curve at half-maximal effect; nearly all actives have a fitted effect of over 35% in size. Particulars: SET-2 AML cells viability, CellTiter-Glo luminescence, 48 h; viability: active compounds read low, concentration not given here. In a few lines: (§1)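 A 48 hr incubation preceded viability reading by CellTiter-Glo, with 15 min room-temperature development. Dose series had 11 points; normalization used DMSO and empty wells; AUC was computed and mean-centered per line as Z-AUC.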
(ATP-based viability assays read luminescence as a measure of living cells.)

A short description of assay [5]: BET inhibitor-based combinations targeting novel dependencies in MECOM-rearranged (r) AML: OCI-AML3 cell line (AID 2202232). Also: potency is read from the fitted curve at half-maximal effect; nearly all actives have a fitted effect of over 35% in size. Particulars: Potency: OCI-AML3 viability. In a few lines: as §1
A short description of assay [6]: BET inhibitor-based combinations targeting novel dependencies in MECOM-rearranged (r) AML: HNT-34 cell line (AID 2202234). Also: potency is read from the fitted curve at half-maximal effect; nearly all actives have a fitted effect of over 35% in size. The gist of the method: (§2)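 Each compound is tested in an 11-point concentration series against 500 seeded cells/well for 48 hr. The luminescent viability signal is normalized to DMSO and blank wells, then reduced to AUC and a cell-line-centred Z-AUC.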

Assay [7] in a line: BET inhibitor-based combinations targeting novel dependencies in MECOM-rearranged (r) AML: UCSD-AML1 cell line (AID 2202235). Also: potency is read from the fitted curve at half-maximal effect; nearly all actives have a fitted effect of over 40% in size. In a few lines: as §2
Assay [8] can be described thus: BET inhibitor-based combinations targeting novel dependencies in MECOM-rearranged (r) AML: AML-191 cell line (AID 2202236; also: potency is read from the fitted curve at half-maximal effect; nearly all actives have a fitted effect of over 35% in size). In a few lines:
as §1

For assay [9], the target named is Aldehyde dehydrogenase, mitochondrial (Homo sapiens) (UniProt P05091). Briefly: qHTS for Inhibitors of the Aldehyde Dehydrogenase Family (ALDH2) Validation screens (AID 2061302; active = well fitted inhibition curve with a large enough effect; title and protocol of this record describe different tests; also: potency is read from the fitted curve at half-maximal effect).
For assay [10], the target named is Retinaldehyde dehydrogenase 3 (Homo sapiens) (UniProt P47895). Nature of the assay: qHTS for Inhibitors of the Aldehyde Dehydrogenase Family (ALDH1A3) Validation screen (AID 2061312). Also: % is scaled to controls: 0 for no effect and ±100 for the full control effect; nearly all actives have a fitted effect of over 45% in size.
For assay [11], the target named is Cellular tumor antigen p53 (Homo sapiens) (UniProt P04637). Nature of the assay: Primary qHTS for small molecule compounds that upregulate eGFP-tagged delta133p53alpha (in C-terminal) cells. (AID 2060324).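 Also: 0% = DMSO wells and 100% = 57.5 µM 5-azacytidine.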 In a few lines: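 Read-out: gated-cell GFP peak intensity (laser scanning cytometer), plate-normalized with DMSO as 0% activity, after 24 h compound exposure at 37C. Cells were C-terminal eGFP-tagged delta133p53alpha NCI-H358, doxycycline-induced (100 ng/ml, 24 h) before plating.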

Assay [12] can be described thus: BET inhibitor-based combinations targeting novel dependencies in MECOM-rearranged (r) AML: MV-4-11 cell line (AID 2202233). Also: potency is read from the fitted curve at half-maximal effect; nearly all actives have a fitted effect of over 45% in size. The gist of the method:
as §2

A short description of assay [13]: BET inhibitor-based combinations targeting novel dependencies in MECOM-rearranged (r) AML: AML-194 cell line (AID 2202237; also: potency is read from the fitted curve at half-maximal effect; nearly all actives have a fitted effect of over 40% in size). The gist of the method: as §1
A short description of assay [14]: qHTS for Inhibitors of the Aldehyde Dehydrogenase Family (ALDH1A2, ALDH1A3, ALDH2, ALDH3A1) (AID 2061307). Also: test system not described further here; potency is read from the fitted curve at half-maximal effect; nearly all actives have a fitted effect of over 50% in size.
Assay [15] concerns the target Aldehyde dehydrogenase, mitochondrial (Homo sapiens) (UniProt P05091). Briefly: qHTS for Inhibitors of the Aldehyde Dehydrogenase Family (ALDH2) Confirmatory screens (AID 2061303; active = well fitted inhibition curve with a large enough effect; title and protocol of this record describe different tests; also: potency is read from the fitted curve at half-maximal effect; nearly all actives have a fitted effect of over 45% in size).
The target of assay [16] is Aldehyde dehydrogenase 1A1 (Homo sapiens) (UniProt P00352). Nature of the assay: qHTS for Inhibitors of the Aldehyde Dehydrogenase Family (ALDH1A1) Confirmatory screens (AID 2061316). Also: potency is read from the fitted curve at half-maximal effect; nearly all actives have a fitted effect of over 65% in size.
In assay [17] the target is Retinaldehyde dehydrogenase 3 (Homo sapiens) (UniProt P47895). Nature of the assay: qHTS for Inhibitors of the Aldehyde Dehydrogenase Family (ALDH1A3) Confirmatory screens (AID 2061311). Also: potency is read from the fitted curve at half-maximal effect; nearly all actives have a fitted effect of over 60% in size.

Molecules are shown by their SMILES. Values joined by “and” are separate entries in the source; they are usually repeats but may differ in a detail not shown here. Equal entries are not always repeated. Records with an inconclusive call do not appear. Some structures have more than one record in an assay (separate samples or runs), and their calls can disagree. A number with no mark means an inactive call. Active and inactive are the calls of the source. Unless noted, calls follow the shape of the dose curve; as a rule, active = well fitted curve in the direction sought with a large enough effect; inconclusive = small, poorly fitted or top-dose-only effect, or another doubt; inactive = no such curve, though single readings can be large; an effect the other way counts as inactive or inconclusive.

Cellular tumor antigen p53 (Homo sapiens), sequence (P04637 whole entry, looked up): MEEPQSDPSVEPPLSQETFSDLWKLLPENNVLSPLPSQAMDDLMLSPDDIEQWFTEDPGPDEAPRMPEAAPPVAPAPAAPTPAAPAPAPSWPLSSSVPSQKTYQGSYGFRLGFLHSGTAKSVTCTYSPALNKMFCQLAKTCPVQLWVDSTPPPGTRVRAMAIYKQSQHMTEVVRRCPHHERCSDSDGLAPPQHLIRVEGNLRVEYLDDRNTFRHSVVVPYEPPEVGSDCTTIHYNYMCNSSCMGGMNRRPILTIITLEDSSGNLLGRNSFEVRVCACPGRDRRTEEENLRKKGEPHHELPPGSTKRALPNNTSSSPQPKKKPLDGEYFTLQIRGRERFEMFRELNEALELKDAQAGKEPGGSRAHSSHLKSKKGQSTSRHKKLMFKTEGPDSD

In the case of `Cc1cccc(Cc2cnc[nH]2)c1C`, the activation in [1] is -0.837%.

With `CCN1CCN(C(=O)Cc2ccc(Nc3ncc(F)c(Nc4ccc(C(=O)Nc5ccccc5Cl)cc4)n3)cc2)CC1`, the Potency in assay [1] was 4.78 µM (active); in assay [4], 5.25 µM (active); in assay [5], 2.95 µM (active); in assay [6] it was 1.48 µM (active); in assay [7], 3.72 µM (active); in assay [8] it was 6.61 µM (active). Also, the activation in assay [1] was 33.8%. Besides, the Potency entry in assay [2] and in assay [3] was “inactive” in each case.

On to `O=c1[nH]c2ccccc2n1C1CCN(CCCC(c2ccc(F)cc2)c2ccc(F)cc2)CC1`, for which the Potency in assay [1] is 26.9 µM (active). Also, the activation in [1] is -35.4%. Besides, the Potency result in assay [9], in [2], in assay [10] and in assay [3] was “inactive” throughout.

On to `[Cl-].[Cl][Pt].[NH2-].[NH2-].c1ccncc1`, for which the activation in assay [1] was -12%. The Potency entry in assay [11] and in [9] was “inactive” in each case.

Take `OC(O)C(Cl)(Cl)Cl`: the activation in assay [1] is -29.9%.

Regarding `c1ccc(CCCN2CCN(CCOC(c3ccccc3)c3ccccc3)CC2)cc1`, the activation in assay [1] is 1.41% and -30.2%. Also, the Potency entry in assay [11] was “inactive”.

`c1ccc2c(N3CCNCC3)cccc2c1`: the activation in assay [1] was -14.7%. For the same compound, the Potency result in assay [11] and in [9] was “inactive” each time.

Regarding `[N-]=[N+]=CC(=O)OC[C@H](N)C(=O)O`, the activation in assay [1] is 5.02%.

Regarding `N#CCCN`, the activation in assay [1] was 1.42%. Besides, the Potency result in assay [11] and in [9] was “inactive” throughout.

On to `C[N+]1(C)CCN(c2ccccc2)CC1`, for which the activation in assay [1] was -0.912%. For the same compound, the Potency entry in [11] and in assay [9] was “inactive” each time.

As to `N=C(N)c1ccc(CS(=O)(=O)F)cc1`, the activation in [1] was 3.92%. In addition, the Potency result in [11] and in [9] was “inactive” each time.

Turning to `CC[C@H]1C=CC=CC[C@@H](C)[C@H](O)[C@@](C)(O)C(=O)[C@@H](C)[C@H](O)[C@@H](C)C(=O)[C@@H](C)[C@H](O)[C@@H](C)C=CC(=O)O[C@@H]2[C@@H](C)[C@H](CC1)O[C@]1(CC[C@H](C)[C@H](C[C@@H](C)O)O1)[C@H]2C`, the activation in assay [1] was 11.3%.

Turning to `CC(C(O)c1ccccc1)N(C)C/C=C/c1ccccc1` (centres undefined), the activation in assay [1] was -4.18%.

As to `FC(F)(F)c1cccc(C2=CCN(CCc3ccc4ccccc4c3)CC2)c1`, the activation in assay [1] was -5.08%.

For `CO[C@H]1CC=C2CCN3CCC4=C(CC(=O)OC4)[C@]23C1`, in [1], the activation is -25.9%. Also, in assay [11], the Potency entry is “inactive”.

With `Cc1[nH]nc2ccc(-c3cncc(OC[C@@H](N)Cc4c[nH]c5ccccc45)c3)cc12`, the Potency in assay [1] is 8.63 µM (active); in [4] it was 1.05 µM (active); in assay [5], 0.934 µM (active); in [12], 0.263 µM (active); in [6] it was 0.742 µM (active); in assay [13], 0.934 µM (active). The activation in assay [1] was 8.93%. In addition, the Potency entry in [2] and in assay [3] was “inactive” throughout.

For the compound `CC(O)=C(C#N)C(=O)Nc1cc(Br)ccc1Br`, the activation in [1] was 1.6%.

With `CC1NCCOC1c1ccccc1` (centres undefined), the activation in assay [1] was 9.6%.

Turning to `NC(Cc1cc(O)c(O)cc1O)C(=O)O` (centres undefined), the activation in assay [1] is -19.2%. Also, the Potency result in assay [11] was “inactive”.

Regarding `CN1CCN(c2ccc([N+](=O)[O-])c3no[n+]([O-])c23)CC1`, the Potency is 21.3 µM (active) in [1], 9.34 µM (active) in assay [5], 14.8 µM (active) in assay [12] and 18.6 µM (active) in [6]. The activation in assay [1] was 8.01%. Also, in assay [3], the Potency entry is “inactive”.

Consider `C#CCN[C@H](C)Cc1ccccc1`, for which the activation in assay [1] is 4.01%. In addition, the Potency result in [11] and in [9] was “inactive” throughout.

Turning to `NC(=O)c1cc([N+](=O)[O-])cc([N+](=O)[O-])c1`, the activation in [1] was 0.837%.

On to `NC(N)=NOCC[C@H](N)C(=O)O`, for which, in assay [1], the activation is -12%. Besides, the Potency result in [11] is “inactive”.

As for `Oc1ccc2[nH]cc(CCCCN3CC=C(c4ccccc4)CC3)c2c1`, the activation in [1] is 22%.

Turning to `COc1ccc2c(c1OC)CN1CCc3cc4c(cc3C1C2)OCO4` (centres undefined), in assay [1], the Potency is 34.3 µM (active) and the activation is 26.6%.

Turning to `C[C@@H]1O[C@H](C[N+](C)(C)C)C[C@H]1O`, in assay [1], the activation is -7.38%. Besides, the Potency entry in assay [11] and in assay [9] was “inactive” each time.

In the case of `NNC(=O)c1ccc(O)cc1`, the activation in assay [1] is -20.3%. Besides, the Potency entry in assay [11], in assay [9] and in assay [10] was “inactive” in each case. In addition, the Potency in [14] was 8.96 µM (active).

Take `Oc1ccc2c3c1O[C@H]1c4[nH]c5c(c4C[C@@]4(O)[C@@H](C2)N(CC2CC2)CC[C@]314)C[C@@]1(O)[C@H]2Cc3ccc(O)c4c3[C@@]1(CCN2CC1CC1)[C@H]5O4`: the activation in assay [1] is 26.8% and -10.8%. For the same compound, the Potency entry in assay [11], in assay [9] and in [10] was “inactive” throughout.

On to `C[N+](C)(C)CC#CCOC(=O)Nc1cccc(Cl)c1`, for which, in [1], the activation was 13.3%. For the same compound, the Potency result in assay [11] is “inactive”. Besides, the Potency was 10 µM (active) in [9], 10.1 µM (active) in assay [15] and 22.5 µM (active) in assay [16].

As to `CP(=O)(O)C1=CCNCC1`, in assay [1], the activation was -37.6%. The Potency entry in [11], in assay [9] and in assay [10] was “inactive” in each case.

For `CN1CCC(c2c[nH]c3ccc(O)cc23)CC1`, the activation in [1] was -20.9%. The Potency result in assay [11] and in assay [9] was “inactive” in each case.

`CCCN(CCC)[C@H]1CCc2c(F)ccc(O)c2C1`: the activation in [1] is 15.8%. The Potency result in [11] and in assay [9] was “inactive” each time.

Regarding `NC(=O)CI`, the activation in assay [1] is 22%. Also, the Potency entry in assay [11] was “inactive”. In addition, the Potency in [9] is 5.01 µM (active); in [14] it was 28.3 µM (active); in [17], 6.34 µM (active); in [16], 20.1 µM (active).

`COc1ccc(OC)c(C(O)C(C)N)c1` (centres undefined): the activation in [1] was 15.6%. The Potency result in assay [11], in assay [9] and in [10] was “inactive” each time.

For `NCC(O)c1cc(O)c(O)cc1F` (centres undefined), in assay [1], the activation is -23.1%. In addition, the Potency entry in [11], in [9] and in [10] was “inactive” in each case.

For the compound `O=C(NC1CN2CCC1CC2)c1cc2ccoc2cn1` (centres undefined), in assay [1], the activation is -11.8%. Moreover, the Potency entry in assay [11] and in assay [9] was “inactive” in each case.

For `C[C@H](Cc1ccc2c(c1)OC(C(=O)O)(C(=O)O)O2)NC[C@H](O)c1cccc(Cl)c1`, the activation in assay [1] was -6.85%. The Potency entry in assay [11], in assay [9] and in assay [10] was “inactive” each time.

Take `NC(=O)c1ccc(OCC(O)CN2CC=C(c3ccc(F)cc3)CC2)cc1` (centres undefined): the activation in assay [1] was 5.52%. In addition, the Potency entry in assay [11] and in assay [9] was “inactive” each time.
